“And” between values parts separate entries of the source, which are not always exact repeats. Identical values can stand only once. The campaign covered roughly 5,500 compounds. About 2,000 (36%) were called active. About 18% were inconclusive and are not listed. Cut-off read from the data, not from the text of the source: active = normalized growth mostly below about 0.91 (no sharp cut-off); inconclusive = no clear call, values can overlap the other calls; inactive = mostly above about 0.92. Some of the results follow.
Experiment: chemical genetic growth profiling, strain panel (AID 1159580);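 note: tested at 20 µM; growth read once vehicle control cultures reached saturation at 30 °C; 1 = growth at the plate median or of vehicle wells; lower values mean less growth of the strain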
Conditions: S. cerevisiae deletion strains, growth OD

Measured: normalized growth

NC(=O)N1c2ccccc2CC(=O)c2ccccc21
inactive: locus YAL013W, strain DEP1, active compounds read low 0.996 | locus YAL021C, strain ccr4, active compounds read low 0.991 | locus YAL026C, strain drs2, active compounds read low 0.998 | locus YAL030W, strain snc1, active compounds read low 0.993 | locus YBL061C, strain skt5, active compounds read low 0.994 | locus YBR009C, strain hhf1, active compounds read low 0.942 | locus YBR021W, strain FUR4, active compounds read low 0.969 | locus YBR023C, strain chs3, active compounds read low 1 | locus YBR171W, strain sec66, active compounds read low 0.989 | locus YBR229C, strain ROT2, active compounds read low 0.993 | locus YBR231C, strain swc5, active compounds read low 0.974 | locus YBR279W, strain paf1, active compounds read low 0.99 | locus YCL011C, strain gbp2, active compounds read low 0.991 | locus YCL016C, strain dcc1, active compounds read low 1.01 | locus YCL029C, strain bik1, active compounds read low 0.978 | locus YCL069W, strain vba3, active compounds read low 0.956 | locus YCR088W, strain abp1, active compounds read low 0.976 | locus YDL005C, strain med2, active compounds read low 0.971 | locus YDL035C, strain GPR1, active compounds read low 0.996 | locus YDL040C, strain nat1, active compounds read low 0.992 | locus YDL074C, strain BRE1, active compounds read low 1.03 | locus YDL101C, strain DUN1, active compounds read low 0.992 | locus YDL134C, strain PPH21, active compounds read low 0.989 | locus YDL185W, strain tfp1, active compounds read low 0.976 | locus YDL192W, strain arf1, active compounds read low 0.975 | locus YDR001C, strain nth1, active compounds read low 0.979 | locus YDR069C, strain doa4, active compounds read low 0.963 | locus YDR101C, strain arx1, active compounds read low 0.994 | locus YDR137W, strain rgp1, active compounds read low 0.991 | locus YDR150W, strain NUM1, active compounds read low 1 | locus YDR159W, strain sac3, active compounds read low 0.931 | locus YDR162C, strain NBP2, active compounds read low 1.02 | locus YDR195W, strain ref2 0.927 | locus YDR297W, strain sur2, active compounds read low 0.988 | locus YDR318W, strain mcm21, active compounds read low 0.962 | locus YDR334W, strain swr1, active compounds read low 0.95 | locus YDR335W, strain msn5, active compounds read low 0.973 | locus YDR388W, active compounds read low 0.991 | locus YDR392W, strain spt3, active compounds read low 0.956 | locus YDR502C, strain sam2, active compounds read low 0.994 | locus YEL003W, strain gim4, active compounds read low 0.987 | locus YEL037C, strain rad23, active compounds read low 0.984 | locus YEL061C, strain CIN8 (second series), active compounds read low 0.98 | locus YEL061C, strain CIN8, active compounds read low 0.998 | locus YER015W, strain faa2, active compounds read low 0.993 | locus YER016W, strain bim1, active compounds read low 1.01 | locus YER110C, active compounds read low 0.975 | locus YER111C, strain swi4, active compounds read low 0.993 | locus YER155C, strain BEM2 (second series), active compounds read low 0.97 | locus YER155C, strain BEM2, active compounds read low 0.982 | locus YER167W, strain BCK2, active compounds read low 0.967 | locus YFR010W, strain ubp6, active compounds read low 0.947 | locus YGL078C, strain dbp3, active compounds read low 0.99 | locus YGL086W, strain mad1, active compounds read low 0.974 | locus YGL167C, strain pmr1, active compounds read low 0.968 | locus YGL173C, strain kem1, active compounds read low 0.948 | locus YGL227W, strain vid30, active compounds read low 1.01 | locus YGL240W, strain doc1, active compounds read low 0.948 | locus YGL248W, strain PDE1, active compounds read low 0.987 | locus YGL253W, strain hxk2, active compounds read low 0.966 | locus YGR078C, strain PAC10, active compounds read low 1.01 | locus YGR135W, strain pre9, active compounds read low 1 | locus YGR229C, strain SMI1, active compounds read low 1 | locus YGR252W, strain gcn5, active compounds read low 0.922 | locus YHR013C, strain ard1, active compounds read low 0.995 | locus YHR027C, strain rpn1, active compounds read low 0.972 | locus YHR030C, strain SLT2, active compounds read low 0.983 and 0.997 | locus YHR079C, strain IRE1 (second series), active compounds read low 0.968 | locus YHR079C, strain IRE1, active compounds read low 0.997 | locus YHR094C, strain hxt1, active compounds read low 0.978 | locus YHR129C, strain ARP1, active compounds read low 0.99 | locus YHR142W, strain chs7, active compounds read low 0.977 | locus YHR200W, strain rpn10, active compounds read low 0.97 | locus YIL066C, strain RNR3, active compounds read low 0.991 | locus YIL073C, strain SPO22, active compounds read low 0.955 | locus YIL125W, strain kgd1, active compounds read low 0.998 | locus YIR030C, strain dcg1, active compounds read low 0.981 | locus YJL092W, strain hpr5, active compounds read low 0.995 | locus YJL095W, strain BCK1 (second series), active compounds read low 0.997 | locus YJL095W, strain BCK1, active compounds read low 1.02 and 0.994 | locus YJL115W, strain asf1, active compounds read low 0.992 | locus YJL129C, strain trk1, active compounds read low 0.995 | locus YJL134W, strain LCB3, active compounds read low 0.99 | locus YJL154C, strain vps35, active compounds read low 0.992 | locus YJL164C, strain tpk1, active compounds read low 0.972 | locus YJL166W, strain qcr8, active compounds read low 0.941 | locus YJL168C, strain set2, active compounds read low 0.985 | locus YJL187C, strain SWE1 (second series), active compounds read low 1 | locus YJR043C, strain POL32, active compounds read low 0.979 | locus YJR066W, strain TOR1, active compounds read low 0.946 | locus YJR075W, strain HOC1, active compounds read low 1.05

From PubChem BioAssay AID1159580 (chemical genetic matrix, 2015)
